Data on 56 compounds can be found in PubChem BioAssay AID1259415 (National Center for Advancing Translational Sciences (NCATS), 2018).

Screen size: about 410,000 compounds; about 18,000 (4.4%) were called active. Not shown: some 7% with an inconclusive outcome. Shown is part of a subset that was picked to be rich in actives. Values without a mark were called inactive. Cut-off read from the data, not from the text of the source: active = activity change below about -60%; inconclusive = no clear call, values can overlap the other calls; inactive = above about -39%.
% is set by controls: 0 for no effect and ±100 for the full control effect.

The nature of this test: qHTS Assay for inhibitors of the human cytomegalovirus (HCMV). The conditions noted are these: HFF cells, HCMV-luciferase reporter, 72 h; at 57.5 µM; hits give low values. The text has this: NCGC Assay Overview: Infection with human cytomegalovirus (HCMV) continues to pose significant threats for pregnant women and immunocompromised hosts. HCMV causes serious morbidity and mortality in transplant recipients, and congenital HCMV is the leading infectious cause of mental retardation and deafness in children. In the 1990s, the annual costs associated with the disease burden of congenital CMV were estimated at around $2 billion. A HCMV vaccine is not available yet and HCMV therapies result in intolerable side effects and emergence of drug resistant viruses. […] Towards this goal we have developed and characterized a luciferase HCMV reporter that was initially used in 96 well plates and then optimized to 1536-well plates for utilization in screening of the MLSMR collection, the NGCG diversity collection and the NCGC Pharmaceutical Collection of approved and investigational drugs.
NCGC Assay Protocol Summary:
This is a cell-based assay for HCMV inhibition in HFFs cells. The screening used 2 compound doses and the HCMV-luciferase at MOI of 1 PFU/cell. Cells were treated and infected with HCMV. At 72 h post infection cell lysates were collected and luciferase activity was determined using the Glomax-Multi + Detection System (Promega, Madison, WI). Data were normalized to the controls for basal activity (buffer only) and known HCMV inhibitors Salinmoycin.
1536-well assay protocol for the assay:
(1) Add 3 ul CMV/HFF cell culture. 1000 cells/well in DMEM nirmal media.
(2) Incubate 16 hr at 37C.
(3) Add 23 nl control compound, 10uM of Salinomycin.
(4) Add 23 nl compounds in DMSO solution.
(5) Add 3 ul CMV suspension. Final 1 puf/ul, Virus stock 2000pfu/ul
(6) Incubate 72 hrs at 37C.
(7) Add 4 ul OneGlo Luc Reagent.
(8) Incubate 5 min at room temperature.
(In qHTS, concentration-response curves come from the screen itself.)
Turning to `CCc1ccc(CNC(=O)C2CCN(c3nn4cc(-c5ccc(F)cc5)nc4s3)CC2)cc1`, the activity change, negative = inhibition is 0%. Under `Cc1cccc(N2CCN(S(=O)(=O)c3ccc(-c4cc(C)no4)s3)CC2C)c1` (stereo unspecified) stands 15.2%; under `CC1CCN(C(=O)c2ccc(S(=O)(=O)Cc3cc(F)ccc3F)c([N+](=O)[O-])c2)CC1`, -83.1% (active). Then `Cc1ccc2c(c1)C(O)(CC(=O)c1cccc(-n3cccc3)c1)C(=O)N2` (stereo unspecified), with -9.59%; and `Cc1cc(NC(=O)c2cccc(Cl)c2)ccc1-c1cc2ccccc2oc1=O`, with 28.2%. Under `O=C1CCC([N+](=O)[O-])C(c2ccccc2Br)N1` (stereo unspecified) stands -6.17%. Regarding `O=C(CCc1nc(CN2CCN(S(=O)(=O)c3ccc(Br)cc3)CC2)no1)N1CCCCC1`, the activity change, negative = inhibition was 20.2%. Under `COc1ccc(NC(=O)CSc2nc3ccccc3n2CC(=O)N2CCCCC2C)cc1` (stereo unspecified) stands -20.6%; under `COc1cc(CN(CC2CCCO2)C(=O)c2ccccc2F)cc(OC)c1OC` (stereo unspecified), -11.3%; under `O=C(CC1C(=O)NCCN1CC(c1ccccc1)c1ccccc1)NCCc1cn[nH]c1` (stereo unspecified), -37.4%. Under `O=C(CSc1ccccc1)Nc1cccc(S(=O)(=O)N2CCCCC2)c1` stands -4.82%; under `O=C(Nc1ccc(CN2CCOCC2)cc1)c1cc(Cl)ccc1Cl`, -13.5%; under `COc1ccccc1CNC(=O)C(=O)NCC(c1ccco1)S(=O)(=O)c1ccc(F)cc1` (stereo unspecified), -13.4%.

On to `Cc1oc2ccc(O)c(CN3CCC(C)CC3)c2c1C(=O)Nc1ccccc1`, for which the activity change, negative = inhibition is -68.4% (active). As to `COc1ccc2c(c1)C(c1cccs1)=NNC(c1cccnc1)=N2`, the activity change, negative = inhibition is -22.6%. Then `O=C(NCCc1ccc(F)cc1)c1ccc(S(=O)(=O)N2CCCCC2)cc1`, with -3.57%. Then `CCOC(=O)c1c(C)[nH]c(C)c1S(=O)(=O)N1CCC(C(=O)Nc2ccc(C)c(Cl)c2)CC1`, with 1.11%; and `CCC(=O)N1CCc2cc(S(=O)(=O)NC(C(=O)Nc3ccc(C(C)=O)cc3)C(C)C)ccc21` (stereo unspecified), with 7.35%; and `COc1ccc(C(=O)c2oc3ccccc3c2NC(=O)COc2cccc(C)c2)cc1`, with 9.86%. Then `COC(=O)[C@H](CCSC)NC(=O)Nc1ccc(OC)cc1`, with 10.5%.

With `CCCCCn1c(=O)[nH]c2cc(C(=O)Nc3cc(C)cc(C)c3)ccc2c1=O`, the activity change, negative = inhibition is -0.639%.

With `O=C(NCc1ccncc1)c1ccc(NS(=O)(=O)c2cccc([N+](=O)[O-])c2)cc1`, the activity change, negative = inhibition is -29%.

Take `CC(=O)N1c2ccc(S(=O)(=O)N3CCCC(C(=O)NCc4ccc(Cl)cc4)C3)cc2CC1C` (stereo unspecified): the activity change, negative = inhibition was -75.8% (active). Under `[O-][N+]12CCCCC1CCCC2CO` (stereo unspecified) stands -29%; under `O=C(Cn1nnc(-c2ccccc2)n1)NC(=O)NC1CCCC1`, 11.9%. Under `O=C(CCCCn1c(=O)c2ccccc2n(CC(=O)Nc2cccc(C(F)(F)F)c2)c1=O)NCc1ccc2c(c1)OCO2` stands -22.6%. Take `COc1ccc(Cn2ccn(CC(=O)Nc3cc(C)ccc3C)c(=O)c2=O)cc1`: the activity change, negative = inhibition is 15.8%. Then `COc1ccc(CCNC(=O)c2c3c(nc4ccccc24)C(=O)N(C2CCCCC2)C3)cc1OC`, with -6.18%; and `COc1ccc(S(=O)(=O)N2CCN(CC(=O)NCC3(N4CCOCC4)CCCCC3)CC2)cc1`, with -36.1%; and `CCCN1C(=O)C(O)(CC(=O)c2ccc(CC)cc2)c2cc(Br)ccc21` (stereo unspecified), with -70.2% (active). Regarding `Cc1nc(/N=C(\N)NC(=O)NC2CCCCC2)nc2ccccc12`, the activity change, negative = inhibition was -84.3% (active). Under `CC1COC2C(O1)N(S(C)(=O)=O)CCN2S(C)(=O)=O` (stereo unspecified) stands 17.4%; under `O=C(Nc1nnc(S(=O)(=O)N2CCCc3ccccc32)s1)c1cccc(F)c1`, -22.4%; under `CCCCNc1ccc(-c2nc(-c3ccncc3)no2)cc1[N+](=O)[O-]`, 14.6%. In the case of `Clc1ccc(C[n+]2cc(-c3ccc(Cl)cc3)n3c2CCC3)cc1`, the activity change, negative = inhibition is -74.1% (active). Then `O=C(NNc1nc(N2CCCC2)nc(N2CCCC2)n1)c1ccccc1`, with -66.4% (active). Then `O=C(CSc1oc(-c2ccccc2)nc1S(=O)(=O)c1ccc(Br)cc1)NC1CCCCC1`, with 14%.

As for `CC(=O)c1cc(C#N)c(N2CC(C)OC(C)C2)nc1C` (stereo unspecified), the activity change, negative = inhibition is -16.2%.

With `Cc1ccc(C(=O)CC2(O)C(=O)N(CCc3ccccc3)c3ccc(Br)cc32)cc1` (stereo unspecified), the activity change, negative = inhibition is -97.7% (active). Under `O=C(NCCCNC(=O)NC1CCCCC1)NC1CCCCC1` stands -14.1%. As to `CC(=O)c1ccc(NC(=O)c2sc3nc4n(c(=O)c3c2C)CCCCC4)cc1`, the activity change, negative = inhibition is 23.1%. Then `CCC(=O)Nc1ccc2nc(SCC(=O)N3CCc4ccccc43)sc2c1`, with 29.6%. Under `COc1cccc(NC(=O)Cn2c(=O)cc(C)c3c(C)nn(-c4cccc(F)c4)c32)c1` stands 2.05%; under `CC(C)CN(Cc1c(O)ccc2c(=O)c(-c3ccccc3)coc12)CC(C)C`, -72.9% (active); under `COc1ccc(-c2csc(-c3c(N)c(C(=O)c4ccc(OC)c(OC)c4)n4ccccc34)n2)cc1`, 9.65%. In the case of `O=C(Nc1ccc(C(=O)OCc2cc(=O)n3nc(C4CC4)sc3n2)cc1)c1ccc(F)cc1`, the activity change, negative = inhibition is 7.95%. Under `Cc1cc(C)n(CCC(=O)N2CCN(S(=O)(=O)c3ccc(C)c(C)c3)CC2)n1` stands -15.9%; under `C=C1C(=O)[C@]23C[C@H]1CCC2[C@@]1(C)C(C[C@@H]3O)[C@](C)(C(=O)O)CC[C@@H]1O` (stereo partly specified), -81.2% (active). Turning to `CCOCCCNC(=O)c1c(NC(=O)Cc2coc3c(C)c(C)ccc23)sc2c1CCC2`, the activity change, negative = inhibition is -19.7%.

For the compound `COC(=O)c1cc(NC(=O)c2sc3ccccc3c2Cl)cc(C(=O)OC)c1`, the activity change, negative = inhibition is 5.87%. Under `Cc1nn(Cc2ccc(F)cc2)c(C)c1NC(=O)c1cc(CC(C)C)on1` stands -39%; under `O=C(CC1C(=O)N(c2ccccc2)C(=O)N1CCc1cccs1)Nc1ccc(F)cc1` (stereo unspecified), -11.5%. Under `Cc1c(Cl)cccc1NC(=O)c1noc2c1CCCC2` stands -4.84%; under `CCOC(=O)c1c(NC(=O)C2CCN(S(=O)(=O)c3ccc(Cl)cc3)CC2)sc2c1CCCC2`, -10.4%; under `COc1ccc(C(=O)/C=C/c2cccnc2)c(OC)c1`, -71.6% (active). Under `CC(C)c1ccc(Nc2ncccc2C#N)cc1` stands 52.9%.
